G9a inh: G9a (human) methyltransferase inhibition. Q96KQ7. G9a H3K9 monomethylation, AlphaScreen, 2 h. Potency, µM (top dose mostly 102 µM), actives largely listed as inhibitors. 350,000 compounds, 8.8% hits; note: nearly all actives have a fitted effect of over 75% in size
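Compounds were preincubated with 20 nM G9a for 15 min, after which biotinylated H3K9 peptide (500 nM) and SAM (20 uM) started a 2 h room-temperature reaction. Monomethylated product was quantified by antibody-based AlphaScreen chemiluminescence.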
HP1b binding inh: inhibitors of HP1-beta chromodomain binding to methylated histone tails; 390,000 compounds, 0.56% hits; AID 540317; P83916; Potency, µM (doses to about 114 µM), actives largely listed as inhibitors; AlphaScreen HP1-beta / biotin-H3K9me3 peptide binding; note: nearly all actives have a fitted effect of over 70% in size
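HP1-beta protein (50 nM final) preincubated 30 min at room temperature with biotinylated H3(1-18)K9me3 peptide (50 nM) in PBS pH 7.4, 0.01% Tween-20, then compound added for 30 min. AlphaScreen streptavidin donor/nickel chelate acceptor beads (10 ug/mL final), 30 min dark, luminescence read.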
BAZ2B inh: inhibitors of human BAZ2B bromodomain. 360,000 compounds, 4.4% hits. AlphaScreen BAZ2B-H3K14Ac peptide displacement. Potency, µM (highest dose often 114 µM), hits mostly inhibitors. Q9UIF8; note: nearly all actives have a fitted effect of over 60% in size
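BAZ2B (50 nM) with biotin-H3(5-23)K14Ac peptide (50 nM) in PBS pH 7.4, 0.01% Tween-20, preformed 30 min, then compound 30 min at room temperature; top concentration 110uM. AlphaScreen streptavidin donor/nickel chelate acceptor beads (10 ug/mL final), 20 min dark, signal read.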
PLK1 PBD block: inhibitors of human PLK1 polo-box domain binding; P53350; Plk1 PBD binding of FITC phosphopeptide, fluorescence polarization; Potency, µM, most hits filed as inhibitors; 360,000 compounds, 2.8% hits; AID 720504; note: series mostly up to about 57 µM; nearly all actives have a fitted effect of over 65% in size
JMJD2A Tudor inh: inhibitors of human JMJD2A Tudor domain; O75164; Potency, µM (series often up to 114 µM), most hits filed as inhibitors; AlphaScreen JMJD2A-Tudor / H3K4me3 peptide binding; 390,000 compounds, 4.4% hits; note: nearly all actives have a fitted effect of over 50% in size
Sfp PPTase inh: inhibitors of Bacillus subtilis Sfp phosphopantetheinyl transferase | Q9F4F7 | Biochemical Sfp PPTase activity, qHTS | Potency, µM, hits mostly inhibitors | 310,000 compounds, 3.5% hits;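 note: the enzyme is Sfp with the accession as filed and its product quenches rhodamine fluorescence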
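With Hepes-Na pH 7.6 buffer containing 10 mM MgCl2, Sfp (15 nM) modified BHQ-2-YbbR (12.5 uM) using rhodamine-CoA (5 uM). Two reads 30 minutes apart at 525/598 nm yielded each well's rate.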
A number is an active result; – = inactive; ? = inconclusive; · = no result given; [ ] = another dose, or the depositor's remark. In the library only some 12% were active in any assay of this set; here they are far more common. Calls come from the whole dose curve; as a rule, active = well fitted curve in the direction sought with a large enough effect; inconclusive = small, poorly fitted or top-dose-only effect, or another doubt; inactive = no such curve, though single readings can be large; an effect the other way counts as inactive or inconclusive.

SMILES | G9a inh | HP1b binding inh | BAZ2B inh | PLK1 PBD block | JMJD2A Tudor inh | Sfp PPTase inh
CCN(CC)S(=O)(=O)c1ccc(N2CCOCC2)c(NC(=O)COc2ccccc2)c1 | – | – | – | – | – | –
Cc1ccc(S(=O)(=O)NCC(=O)Nc2cccnc2)cc1C | · | – | · | – | – | ·
COc1ccc(C2c3c(n(CCc4ccccc4)cnc3=N)Oc3ccc4ccccc4c32)cc1OC (stereo not given) | · | · | · | · | 56.2µM | ·
CSC[C@H]1CN(CCc2ccccc2)C(=O)[C@@H]1CC(=O)Nc1ccccc1 | · | · | · | – | · | ·
CCOC(=O)N1CCc2[nH]c3ccc(C)cc3c2C1 | 10µM | – | ? | – | ? | –
O=C(/C=C\c1ccco1)Nc1cc([N+](=O)[O-])ccc1F | – | – | – | – | – | –
COc1cc(N2CCCC2)c(OC)cc1/C=C(/C#N)c1ccc(F)cc1 | 1.6µM | 40µM | 16µM | – | 32µM | ?
C#CCOCCOCCOCCNc1nc(N2CCN(C(=O)[C@H](Cc3ccc(O)cc3)n3cc([C@@H](N)C(C)CC)nn3)CC2)nc(N2CCN(C(=O)[C@H](CCCCN)n3cc([C@@H](N)CC(C)C)nn3)CC2)n1 (stereo not given in full) | – | · | 79µM | · | · | –
N#CC1=C(Nc2ccccc2)SC=C(c2ccc(Cl)c(Cl)c2)N=C1N1CCOCC1 | –[0.501 µM] | – | ? | – | – | –
Cc1ccc(CNC(=O)c2ccc3c(c2)nc(C)n3-c2cccc(F)c2)cc1 | – | – | – | · | – | ·
COc1cccc2oc3cc(C#Cc4ccccn4)ccc3c(=O)c12 | · | – | 40µM | – | 22µM | 40µM
COC(=O)C1=C(C)N(C2CCCCC2)C(=O)/C1=C\c1cccs1 | 3.16µM | – | 3.16µM | – | ? | –
O=C(COc1ccc2c(c1)CCC2)N1CCc2ccccc21 | – | ? | – | 3.77µM | 39.8µM | –
CC(=O)NS(=O)(=O)c1ccc(NC(=S)Nc2ccccc2)cc1 | – | – | – | – | – | –
CC(NO)/C(=N\O)c1cccs1 (stereo not given) | 3.98µM | ? | ? | – | 79.4µM | ?
Nc1cccn2c(-c3ccc(Cl)c(Cl)c3)cnc12 | 45µM | ? | 40µM | 6µM | 50µM | –
COc1cc(-c2nc3ccccn3c2N)ccc1O | 50.1µM | – | – | – | – | –
O=C(CNS(=O)(=O)c1ccccc1)N/N=C/c1ccc(O)cc1 | – | – | – | – | – | –
COc1ccc(NC(=O)CSc2nncc3ccccc23)cc1 | – | – | – | – | – | –
CC(=O)NCCNc1nc(-c2cccc(NS(C)(=O)=O)c2)nc2ccccc12 | –[0.501 µM] | · | · | · | · | –
O=C(CSc1ccc(-c2ccncc2)nn1)c1ccccc1 | 25µM | – | – | – | – | –
COc1ccc2c(c1)c(=O)c(C(=O)c1ccc(F)cc1)cn2CC(=O)Nc1ccc2c(c1)OCCO2 | – | – | – | · | – | ·
Cc1ccc(NC(=O)Nc2nnc(N3CCCC3)s2)cc1C | – | – | ? | · | – | ·
CSc1ccc(/C=C/C(=O)c2ccc(O)cc2)cc1 | ? | – | – | – | ? | 79µM
COc1ccc(Cl)cc1NC(=S)NCc1ccccn1 | 20µM | – | – | – | – | ?
SMILES | G9a inh | HP1b binding inh | BAZ2B inh | PLK1 PBD block | JMJD2A Tudor inh | Sfp PPTase inh
Cc1ccc(C(=O)NCC(=O)Nc2ccc3c(c2)CCC3)cc1C | – | – | – | – | – | ·
Cc1ccc(C)c(-n2c(SCC(N)=O)nnc2-c2ccccn2)c1 | ? | – | 18µM | – | 79µM | –
COc1ccc(CNC(=O)CCNS(=O)(=O)c2ccc(Br)s2)cc1 | – | – | – | 30µM | 79µM | –
COc1ccc(NS(=O)(=O)c2cc(NC(=O)c3ccccc3)ccc2N2CCOCC2)cc1 | · | – | · | – | – | ·
O=[N+]([O-])c1cccnc1N1CCOCC1 | · | – | – | – | – | –
CCCN1CNc2c(c(=O)[nH]c(=S)n2CCc2ccc(C)cc2C)C1 | · | – | · | · | – | ·
CCC1CC=CC2C1C(=O)N(Cc1ccccc1)C2c1ccc(OC)c(Cl)c1 (stereo not given) | · | – | · | · | – | ?
CN1C=CC(C(C(N)=O)c2ccccc2)c2ccccc21 (stereo not given) | · | · | · | – | · | ·
CCC(C)C(NC(=O)OC(C)(C)C)C(=O)NC1COC2CC(n3cc(C)c(=O)[nH]c3=O)OC12 (stereo not given) | · | – | · | · | – | –
CCC1ON(c2ccccc2)C2c3nc4ccccc4n3CC12 (stereo not given) | – | – | – | – | – | –
CNC(=S)N/N=C(\C)c1cccc([N+](=O)[O-])c1 | ? | – | 50µM | – | – | 56µM
Cn1cc(S(=O)(=O)N2CCCCCC2)cc1C(=O)N1CCN(c2ccc(Cl)cc2)CC1 | – | – | ? | · | ? | ·
CC1(C)OC[C@@H]2O[C@@]3(C(=O)O)OC(C)(C)O[C@@H]3[C@@H]2O1 | –[12.7 µM] | · | · | · | · | –
CN1CCN(CCOc2ccc(-c3ccccc3)cc2)CC1 | 50µM | – | ? | – | – | –
CCOC(=O)N1CCN(C(=O)c2ccc3c(=O)n(-c4ccc(F)cc4)c(=S)[nH]c3c2)CC1 | ? | · | – | – | 79.4µM | –
CCn1c(SCC(=O)c2ccc3c(c2)Cc2ccccc2-3)nnc1-c1ccc(N)cc1 | –[0.501 µM] | – | – | – | – | 79µM
COC(=O)c1ccc(CSc2ccc3nnc(-c4cccnc4)n3n2)o1 | 25µM | · | – | · | · | –
Cc1cc2ncn(-c3ncccc3[N+](=O)[O-])c2cc1C | 11µM | – | 89µM | – | ? | 40µM
CCOc1ccc(-c2nnc3ccc(SCC(=O)Nc4nc5ccccc5s4)nn23)cc1 | – | – | – | – | – | ?
Cc1cc(C(=O)CN2C(=O)NC3(CCCc4ccccc43)C2=O)c(C)n1Cc1cccs1 (stereo not given) | – | – | – | – | –[11.4 µM] | –
O=C(Cc1ccc(NC(=O)N2CCCCc3ccccc32)cc1)NCc1cccc(Br)c1 | – | – | – | · | – | ·
C=CCn1c(-c2csc3ccccc23)n[nH]c1=S | ? | – | – | – | 18µM | –
Cc1c(NC(=O)C(C)OC(=O)c2c3c(nc4ccccc24)CCC3)c(=O)n(-c2ccccc2)n1C (stereo not given) | 50.1µM | – | 50.1µM | – | ? | –
Cc1n[nH]c(=S)n1/N=C/c1c(O)ccc2ccccc12 | · | – | – | – | ? | 63.1µM
O=C(CSc1nnnn1-c1ccc(F)cc1F)Nc1ccccc1F | · | – | – | – | – | –
CCOC(=O)c1c(NC(=O)c2ccccc2N(C)S(=O)(=O)c2ccccc2)sc2c1CCCC2 | – | – | – | – | – | –
COc1ccc(Cn2c(SCc3cc(C)ccc3C)nc3cc(OC)c(OC)cc3c2=N)cc1 | ? | – | ? | – | ? | 3.16µM
CCSC1=NSC2=NC(=O)/C(=C\c3coc4ccccc4c3=O)C(=N)N12 | ? | – | ? | 17µM | – | –
CSc1nc(NCC(C)C)c2c3c(sc2n1)CN(C)CC3 | – | – | – | – | – | –

From PubChem BioAssay
